Experimental data from PubChem BioAssay AID1159580 (chemical genetic matrix, 2015).
Values joined by “and” are separate entries in the source; they are usually repeats but may differ in a detail not shown here. Equal values may be shown once. In all, about 5,500 compounds went through this assay and about 2,000 (36%) were called active. Roughly 18% stayed inconclusive and do not appear here. No stated cut-off is given here; in the data, active means normalized growth mostly below about 0.91 (no sharp cut-off); inconclusive means no clear call, values can overlap the other calls; inactive means mostly above about 0.92. The list shows a part of the results.

Experiment: chemical genetic growth profiling, strain panel (AID 1159580);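 further: tested at 20 µM; growth read once vehicle control cultures reached saturation at 30 °C; 1 = growth at the plate median or of vehicle wells; lower values mean less growth of the strain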
Conditions: S. cerevisiae deletion strains, growth OD

Measured: normalized growth

NCCCCN=C(N)N
inactive: locus YAL013W, strain DEP1, hits give low values 1 | locus YAL021C, strain ccr4, hits give low values 1.02 | locus YAL026C, strain drs2, hits give low values 1.03 | locus YAL030W, strain snc1, hits give low values 1.03 | locus YAL040C, strain CLN3, hits give low values 1 | locus YBL061C, strain skt5, hits give low values 1.01 | locus YBR009C, strain hhf1, hits give low values 1.02 | locus YBR021W, strain FUR4, hits give low values 0.983 | locus YBR023C, strain chs3, hits give low values 1.03 | locus YBR171W, strain sec66, hits give low values 1.03 | locus YBR229C, strain ROT2, hits give low values 0.996 | locus YBR231C, strain swc5, hits give low values 1.01 | locus YBR279W, strain paf1, hits give low values 1.01 | locus YCL011C, strain gbp2, hits give low values 1.03 | locus YCL016C, strain dcc1, hits give low values 1.01 | locus YCL029C, strain bik1, hits give low values 0.979 | locus YCL061C, strain MRC1 (second series), hits give low values 1.01 | locus YCL069W, strain vba3, hits give low values 1.02 | locus YCR088W, strain abp1, hits give low values 1.04 | locus YDL005C, strain med2, hits give low values 1.04 | locus YDL035C, strain GPR1, hits give low values 1.02 | locus YDL040C, strain nat1, hits give low values 1.02 | locus YDL074C, strain BRE1, hits give low values 0.992 | locus YDL101C, strain DUN1, hits give low values 0.998 | locus YDL134C, strain PPH21, hits give low values 1.04 | locus YDL185W, strain tfp1, hits give low values 0.976 | locus YDL192W, strain arf1, hits give low values 0.986 | locus YDR001C, strain nth1, hits give low values 1.01 | locus YDR069C, strain doa4, hits give low values 1.02 | locus YDR101C, strain arx1, hits give low values 0.968 | locus YDR137W, strain rgp1, hits give low values 1.04 | locus YDR150W, strain NUM1, hits give low values 1 | locus YDR159W, strain sac3, hits give low values 1 | locus YDR162C, strain NBP2, hits give low values 1.01 | locus YDR195W, strain ref2 1.04 | locus YDR297W, strain sur2, hits give low values 1.02 | locus YDR318W, strain mcm21, hits give low values 1 | locus YDR334W, strain swr1, hits give low values 1.02 | locus YDR335W, strain msn5, hits give low values 1.03 | locus YDR363W, strain ESC2, hits give low values 0.994 | locus YDR388W, hits give low values 0.976 | locus YDR392W, strain spt3, hits give low values 0.992 | locus YDR502C, strain sam2, hits give low values 0.987 | locus YEL003W, strain gim4, hits give low values 1.02 | locus YEL037C, strain rad23, hits give low values 1.02 | locus YEL061C, strain CIN8 (second series), hits give low values 1.03 | locus YEL061C, strain CIN8, hits give low values 1 | locus YER002W, strain NOP16, hits give low values 1.03 | locus YER015W, strain faa2, hits give low values 1.03 | locus YER016W, strain bim1, hits give low values 1.01 | locus YER110C, hits give low values 0.977 | locus YER111C, strain swi4, hits give low values 1.03 | locus YER155C, strain BEM2 (second series), hits give low values 1.02 | locus YER155C, strain BEM2, hits give low values 0.981 | locus YER167W, strain BCK2, hits give low values 0.999 | locus YFR010W, strain ubp6, hits give low values 1.04 | locus YGL078C, strain dbp3, hits give low values 0.981 | locus YGL086W, strain mad1, hits give low values 0.963 | locus YGL167C, strain pmr1, hits give low values 1.02 | locus YGL173C, strain kem1, hits give low values 1.02 | locus YGL227W, strain vid30, hits give low values 1.02 | locus YGL240W, strain doc1, hits give low values 1.02 | locus YGL248W, strain PDE1, hits give low values 1 | locus YGL253W, strain hxk2, hits give low values 1.02 | locus YGR078C, strain PAC10, hits give low values 1 | locus YGR135W, strain pre9, hits give low values 1 | locus YGR229C, strain SMI1, hits give low values 1.01 | locus YGR252W, strain gcn5, hits give low values 1.09 | locus YHR013C, strain ard1, hits give low values 1.12 | locus YHR027C, strain rpn1, hits give low values 1.02 | locus YHR030C, strain SLT2, hits give low values 0.993 and 1.01 | locus YHR079C, strain IRE1 (second series), hits give low values 0.987 | locus YHR079C, strain IRE1, hits give low values 1.01 | locus YHR094C, strain hxt1, hits give low values 0.974 | locus YHR142W, strain chs7, hits give low values 1.05 | locus YHR200W, strain rpn10, hits give low values 0.987 | locus YIL066C, strain RNR3, hits give low values 0.994 | locus YIL073C, strain SPO22, hits give low values 1.03 | locus YIL125W, strain kgd1, hits give low values 0.974 | locus YIR030C, strain dcg1, hits give low values 0.988 | locus YJL092W, strain hpr5, hits give low values 1.02 | locus YJL095W, strain BCK1 (second series), hits give low values 1.03 | locus YJL095W, strain BCK1, hits give low values 1.02 and 0.995 | locus YJL115W, strain asf1, hits give low values 1.03 | locus YJL129C, strain trk1, hits give low values 1.06 | locus YJL134W, strain LCB3, hits give low values 0.998 | locus YJL154C, strain vps35, hits give low values 1.02 | locus YJL164C, strain tpk1, hits give low values 1.02 | locus YJL166W, strain qcr8, hits give low values 1.02 | locus YJL168C, strain set2, hits give low values 0.981 | locus YJL187C, strain SWE1 (second series), hits give low values 0.997 | locus YJL187C, strain SWE1, hits give low values 1.02 | locus YJR043C, strain POL32, hits give low values 0.993 | locus YJR066W, strain TOR1, hits give low values 0.973 | locus YKL009W, strain mrt4, hits give low values 1 | locus YKL068W, hits give low values 0.994 | locus YKL085W, strain MDH1 (second series), hits give low values 0.993 | locus YKL085W, strain MDH1, hits give low values 0.993 | locus YKL160W, strain elf1, hits give low values 1.02 | locus YKL190W, strain CNB1, hits give low values 1.01 | locus YKR001C, strain vps1, hits give low values 0.963 | locus YKR026C, strain gcn3, hits give low values 1.02 | locus YKR091W, strain srl3, hits give low values 1.02 | locus YLL001W, strain dnm1, hits give low values 1.01 | locus YLL026W, hits give low values 1.02 | locus YLL041C, strain sdh2, hits give low values 1.02 | locus YLR027C, strain aat2, hits give low values 1.03 | locus YLR039C, strain RIC1, hits give low values 1.01 | locus YLR058C, strain SHM2, hits give low values 1.01 | locus YLR102C, strain apc9, hits give low values 0.985 | locus YLR113W, strain HOG1, hits give low values 1 | locus YLR221C, strain rsa3, hits give low values 1.01 | locus YLR258W, strain gsy2, hits give low values 1.02 | locus YLR262C, strain YPT6 (second series), hits give low values 1.04 | locus YLR262C, strain YPT6, hits give low values 1.06 | locus YLR268W, strain sec22, hits give low values 0.957 | locus YLR320W, strain mms22, hits give low values 1.02 | locus YLR330W, strain CHS5, hits give low values 0.978 | locus YLR342W, strain FKS1 (second series), hits give low values 1.01 | locus YLR342W, strain FKS1, hits give low values 1.01 | locus YLR357W, strain rsc2, hits give low values 1.05 | locus YLR370C, strain arc18, hits give low values 1.03 | locus YLR371W, strain rom2, hits give low values 0.972 | locus YLR384C, strain iki3, hits give low values 1.03 | locus YLR418C, strain cdc73, hits give low values 1.01 | locus YML016C, strain PPZ1, hits give low values 0.991 | locus YML032C, strain rad52, hits give low values 1.02 | locus YML120C, strain ndi1, hits give low values 1.04 | locus YML124C, strain tub3, hits give low values 0.987 | locus YMR058W, strain fet3, hits give low values 1.02 | locus YMR078C, strain ctf18, hits give low values 0.986 | locus YMR125W, strain sto1, hits give low values 1.03 | locus YMR129W, hits give low values 1.02 | locus YMR205C, strain PFK2, hits give low values 1.02 | locus YMR223W, strain ubp8, hits give low values 1 | locus YMR231W, strain pep5, hits give low values 1.03 | locus YMR263W, strain SAP30, hits give low values 1.01 | locus YMR307W, strain GAS1, hits give low values 1.04 and 0.995 | locus YNL067W, strain RPL9B, hits give low values 1.01 | locus YNL071W, strain lat1, hits give low values 1.02 | locus YNL153C, strain GIM3, hits give low values 1.01 | locus YNL175C, strain NOP13, hits give low values 0.997 | locus YNL183C, strain NPR1, hits give low values 0.959 | locus YNL197C, strain WHI3, hits give low values 1.01 | locus YNL209W, strain ssb2, hits give low values 1.02 | locus YNL224C, strain SQS1, hits give low values 1.01 | locus YNL233W, strain BNI4, hits give low values 0.988 | locus YNL248C, strain rpa49, hits give low values 1.02 | locus YNL250W, strain rad50, hits give low values 0.974 | locus YNL271C, strain bni1, hits give low values 0.976 | locus YNL298W, strain CLA4, hits give low values 0.969 | locus YNL307C, strain MCK1, hits give low values 0.973 | locus YNL322C, strain KRE1 (second series), hits give low values 1.03 | locus YNL322C, strain KRE1, hits give low values 1 | locus YNR049C, strain mso1, hits give low values 1.02 | locus YNR052C, strain pop2, hits give low values 0.995 | locus YOL012C, strain htz1 0.814 | locus YOL147C, strain pex11, hits give low values 0.993 | locus YOR001W, strain rrp6, hits give low values 1.03 | locus YOR061W, strain CKA2, hits give low values 1 | locus YOR069W, strain VPS5, hits give low values 0.994 | locus YOR070C, strain gyp1, hits give low values 1.02 | locus YOR080W, strain dia2, hits give low values 1.03 | locus YOR083W, strain WHI5 (second series), hits give low values 1.01 | locus YOR083W, strain WHI5, hits give low values 1.01 | locus YOR106W, strain vam3, hits give low values 1.04 | locus YOR136W, strain idh2, hits give low values 0.972 | locus YOR144C, strain elg1, hits give low values 0.984 | locus YOR184W, strain ser1, hits give low values 0.985 | locus YOR265W, strain rbl2, hits give low values 1.02 | locus YOR270C, strain vph1, hits give low values 1.05 | locus YOR290C, strain snf2, hits give low values 1.01 | locus YOR316C, strain cot1, hits give low values 0.983 | locus YPL051W, strain arl3, hits give low values 1.01 | locus YPL078C, strain atp4, hits give low values 1.03 | locus YPL106C, strain sse1, hits give low values 1.04 | locus YPL240C, strain hsp82, hits give low values 1.02 | locus YPL256C, strain CLN2, hits give low values 0.994 | locus YPR119W, strain clb2, hits give low values 0.988 | locus YPR141C, strain kar3, hits give low values 0.988 | locus YPR163C, strain tif3, hits give low values 0.975 | locus YPR167C, strain met16, hits give low values 0.986 | strain wtn01, hits give low values 0.939
